Most compounds without a hit are left out; they make up all but 4.9% or so of the library.
HSF1 inh: HSF1 inhibitors in luciferase reporter cells, primary screen, cell-based, NIH3T3, luminescence | NIH3T3-HGL HSE-luciferase, MG132-induced, luminescence 8 h; hits give low values | activity change, negative = inhibition, % at 7.5 µM (by protocol) | 0.77% of 300,000 active;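 active = more than half of replicate wells show activity change below -50%, luminescence cut by over half; inconclusive = some wells, but at most half, below -50%; inactive = no replicate well below -50%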;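 also: luciferase reports HSF-1 transcriptional activity via heat shock element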
HSF-1 act: HSF-1 activators, primary screen, NIH3T3-HGL cells, MG132 stress, luminescence, single point. NIH3T3-HGL HSF-1 luciferase reporter, 8 h; 100% = twice DMSO control signal. activation, % at 9 µM. 1.7% of 300,000 active;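 active = mean replicate activation of at least 50% with a set share of replicates each reaching 50%; inconclusive = only one of those two conditions met; inactive = mean below 50% and too few replicates reaching it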
dFosB activator: activators of delta FosB homodimer, primary screen, biochemical, fluorescence polarization, TAMRA-CDK5 oligo, single point; activation, % at 25 µM; Protein FosB (Mus musculus), P13346; 0.99% of 340,000 active; purified delta FosB; percent of positive-control signal above neutral wells;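 active = mean activation above about 17%, with every replicate also reaching it, limit read from the data, passing the limit was not always enough; inconclusive = only one of the two conditions met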
Target sequence (P13346 whole entry, looked up): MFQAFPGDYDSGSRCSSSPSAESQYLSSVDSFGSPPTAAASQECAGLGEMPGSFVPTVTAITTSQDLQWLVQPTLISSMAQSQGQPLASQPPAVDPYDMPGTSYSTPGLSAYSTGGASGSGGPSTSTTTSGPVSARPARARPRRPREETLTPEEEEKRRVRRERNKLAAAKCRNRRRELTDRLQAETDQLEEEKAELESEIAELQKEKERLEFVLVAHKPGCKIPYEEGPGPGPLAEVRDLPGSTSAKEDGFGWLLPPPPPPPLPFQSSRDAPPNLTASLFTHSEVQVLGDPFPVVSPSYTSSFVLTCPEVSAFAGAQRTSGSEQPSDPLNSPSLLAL
Platelet DG rel: inhibitors of platelet dense granule secretion, primary screen, cell-based, MLPCN, human platelets. human platelet-rich plasma, SFLLRN dense granule ATP release, luminescence. AID 1663, 2009. 0.22% of 300,000 active. inhibition, %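 (compounds screened at 7.5 µM in platelet-rich plasma)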;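 active = mean replicate score, as percent of positive control, at or above 50; inconclusive = mean below 50 but at least one replicate at or above 50; inactive = mean and every replicate below 50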
HSP90 inh: HSP90 inhibitors, primary screen, cell lysate, luminescence; Heat shock protein HSP 90 (rabbit reticulocyte lysate; luciferase refolding); Rabbit reticulocyte lysate, luciferase refolding luminescence, 3 h; inhibition, % at 5.6 µM; 0.91% of 290,000 active; AID 1789, 2009;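 active = inhibition above the screen-wide mean plus 3 SD, computed separately per campaign, cut at about 16% in these data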;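 also: inhibitors lower the luminescence because luciferase stays unfolded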
MPTP inh: mitochondrial permeability transition pore inhibitors, primary screen, biochemical, isolated mouse mitochondria, absorbance; inhibition, % at 10 µM; 1.4% of 360,000 active; Ca2+ swelling absorbance, 30 min;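 active = inhibition of 50% or more, scaled per plate between neutral and stimulator controls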
MPTP counter: fluorescence retest of MPTP screen hits in isolated mitochondria, single concentration; shares compounds with MPTP inh; 78% of 5,000 active; inhibition, % at 10 µM; AID 624504, 2012; membrane potential, Rhodamine 123 fluorescence; in the data active = inhibition above about 22%
MPTP abs DR: mitochondrial permeability transition pore inhibitors, dose response, biochemical, absorbance, uHTS hits; IC50, µM; isolated mitochondria swelling; shares compounds with MPTP inh; 58% of 780 active; in the data active = IC50 below about 20 µM
MPTP counter DR: fluorescent counter-screen in isolated mitochondria, dose response, counter-screen for MPTP inhibitor project, biochemical, fluorescence, uHTS hits; shares compounds with MPTP inh; IC50, µM; isolated mitochondria counterscreen, fluorescence read-out; 49% of 780 active; AID 651564, 2012; in the data active = IC50 below about 80 µM
Hits are given with their value; i = inactive; ? = inconclusive; nt = no result given.

SMILES | HSF1 inh | HSF-1 act | dFosB activator | Platelet DG rel | HSP90 inh | MPTP inh | MPTP counter | others
Cc1ccc(S(=O)(=O)c2nnn3c2nc(NC2CCN(Cc4ccccc4)CC2)c2ccccc23)cc1C | i | i | i | i | i | i | nt
CCc1c(-c2ccccc2)nc2sc3c(c2c1N)CCCC3 | i | i | i | i | i | 84 | 70
CCOc1ccc(NC(=O)C/C(C)=N/NC(=O)COc2ccc(Br)cc2C)cc1 | i | i | i | i | i | i | nt
Cn1c(SC(C(=O)Nc2ccc(F)cc2)c2ccccc2)nc2ccccc21 (stereo unspecified) | i | i | i | i | i | 64 | 66
CN(C)S(=O)(=O)c1cc(NC(=O)CSc2nn(-c3ccc(Cl)cc3)c(=S)s2)ccc1Cl | i | i | i | i | i | 70 | 81
CCN(Cc1ccccc1)S(=O)(=O)c1ccc(C(=O)N(CCCN(C)C)c2nc3c(C)c(C)ccc3s2)cc1 | i | i | i | i | nt | 82 | i
COc1ccc2c(C)cc(SCC(=O)Nc3ncc(Cl)cc3Cl)nc2c1 | i | i | i | i | i | i | nt
CCc1ccc(NC(=O)[C@H](Cc2c[nH]c3ccccc23)NC(=O)[C@@H]2Cc3ccccc3CN2)cc1 | i | i | ? | i | i | 72.3 | i | MPTP abs DR=7.61;MPTP counter DR=i
O=S(=O)(Nc1ccc(O)c(Sc2nc3ccccc3s2)c1)c1ccc(F)cc1 | i | i | i | i | i | 78 | 55
O=C1S/C(=C\c2ccc(O)c([N+](=O)[O-])c2)C(=O)N1c1ccccc1Cl | i | i | i | i | i | 59 | 71
CCc1nnc(NC(=O)CSc2ncnc3c2oc2ccccc23)s1 | i | i | i | i | i | i | nt
CCOc1cc(/C=N/NC(=O)C(=O)Nc2cc(Cl)ccc2C)ccc1O | i | i | i | i | i | i | nt
COc1cc2c(cc1O)C(CSC)Cc1cc3c(cc1N(C)CC2)OCO3 (stereo unspecified) | nt | nt | nt | nt | nt | i | nt
COc1ccc(-c2nc(CCNC(=O)c3cccs3)cs2)cc1 | i | i | i | i | i | 64 | i | MPTP abs DR=i;MPTP counter DR=47
c1ccc(-c2noc(CN3CCN(c4cnccn4)CC3)n2)cc1 | i | i | i | i | i | i | nt
O=C(NNc1cc(Br)c(O)c(Br)c1)c1ccccc1 | i | i | i | i | i | i | nt
COc1ccccc1CNC(=O)CCCc1nnc2n(C)c(=O)c3sccc3n12 | i | i | i | i | i | i | nt
CCCCCCC[C@@H](C/C=C/CCC(=O)N(C)C/C(=C/Cl)C/C(=C\C(=O)N1CC(OC)=CC1=O)OC)OC | nt | nt | i | nt | nt | 79 | i
CCCOC(=O)c1ccc(OCC(O)Cn2c(C)nc3ccccc32)cc1 (stereo unspecified) | i | i | i | i | i | 53 | 103
O=C(Nc1ccc([N+](=O)[O-])cc1)Nc1cnccn1 | i | i | i | i | i | 69 | 89
CC(=O)c1ccc(NC(=O)c2ccccc2-c2ccccc2C(=O)O)cc1 | i | i | i | i | i | i | nt
COc1ccc(C(=O)c2[nH]c(N)c(C(=O)NCCc3c[nH]c4ccccc34)c2-c2ccc(Br)cc2)cc1 | nt | nt | nt | nt | nt | i | nt
Cc1nnc(-c2cnn(-c3ccccc3)c2N)n1Cc1ccncc1 | i | i | i | i | i | i | nt
O=C(CCN1C(=O)/C(=C/c2ccccc2)SC1=S)NNC(=O)c1cccnc1 | i | i | i | i | i | 88.4 | 74.5
CCCOc1ccc(CSc2nc3ccccc3[nH]2)cc1 | i | i | i | i | i | 98 | 92
SMILES | HSF1 inh | HSF-1 act | dFosB activator | Platelet DG rel | HSP90 inh | MPTP inh | MPTP counter | others
Cn1nc(C(F)(F)F)c(-c2ccc(Br)cc2)c1NC(=O)Nc1ccc(F)cc1F | i | i | i | i | i | 76 | 84
C=C(C)CC(NCCc1ccccc1)c1ccco1 (stereo unspecified) | i | i | i | i | i | i | nt
O=C1c2ccccc2C(=O)c2c1ccc(C(=O)N1CCCCC1)c2NCCO | i | i | i | i | i | i | nt
CC(C)c1ccc(NC(=O)N(CCc2nc3ccccc3[nH]2)C2CCCC2)cc1 | -61 | i | i | i | i | 58 | 81
CN(C(=O)COc1ccc(Cl)cc1Br)C1CCCCC1 | i | i | i | i | i | i | nt
CCCCCN=C(N)N/N=C/c1c[nH]c2ccc(OC)cc12 | i | i | 17.7 | i | nt | 85.1 | 23.2
CSC1=C(C#N)C2(CCCC2)C(C#N)=C(N)N1 | i | i | nt | i | i | nt | nt
Cc1cc(Cl)c2oc(C(=O)N(C)Cc3ccon3)c(C)c2c1 | i | ? | i | i | i | i | nt
CC(NC(=O)Nc1nnc(C(F)(F)F)s1)(C(F)(F)F)C(F)(F)F | i | i | i | i | i | 94 | 110
CCc1cccc(NC(=O)CSc2nc(C)cs2)c1 | nt | nt | nt | nt | nt | i | nt
CN1OC[C@@H]2CN(C(=S)NCCc3ccccc3)[C@H](c3ccc(-n4ccnc4)cc3)C[C@@H]21 | nt | nt | nt | nt | nt | i | nt
Cc1cccc(OCCCCc2c(C)n[nH]c2C)c1C | i | i | i | i | i | 54 | 83
O=C(CCN1C(=O)/C(=C/c2ccc(Cl)cc2)SC1=S)NCCCn1ccnc1 | i | i | i | i | i | 60.5 | 72.1
O=C(NC(=S)Nc1ccc2c(c1)OCCO2)c1cccc(Br)c1 | i | i | i | i | i | i | nt
CN(C)S(=O)(=O)c1cccc(CSCc2cccc(S(=O)(=O)N(C)C)c2)c1 | i | i | i | i | i | 79 | 88
O=C(CSc1ccccc1C(=O)O)NCC1CCCCC1 | i | i | i | i | i | i | nt
COc1ccc2nc3cc(Cl)ccc3c(Nc3cc(C(C)C)c(O)cc3C)c2c1 | i | 186.7 | 89.1 | i | i | 84.4 | 109.4
COc1ccc(-c2cn3c(C)c(C(=O)Nc4ccncc4)sc3n2)cc1 | i | i | i | i | i | i | nt
CC(=O)N1CC2(CC(c3ccccc3F)=NO2)CN1c1ccc(Cl)cc1 (stereo unspecified) | nt | nt | nt | nt | nt | i | nt
CC1=NN(c2ccccc2)C(=O)/C1=C/c1ccc(Cl)cc1 | i | i | i | i | i | 98 | 84
CCOC(=O)c1cc(OC(C)=O)c2ccc(OC)c(OC)c2c1 | nt | nt | nt | nt | nt | i | nt
